# Screening data from PubChem BioAssay.
# Only some compounds are listed: those with a hit (about 4.5% of all), similar ones and a draw of the others.
# HDAC3 inhib: blocks human histone deacetylase 3; recombinant HDAC3, fluorogenic peptide/trypsin coupled, fluorescence; inhibition, % at 8.3 µM; 320,000 tested, 0.15% active; AID 2718; in the data active means inhibition above about 26%, passing the limit was not always enough
# Rce1 inh: blocks yeast Ras-converting enzyme. 290,000 tested, 0.27% active. AID 2563. Q03530. yeast membranes, quenched prenylated peptide cleavage fluorescence. calls only;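 active means fall in fluorescence gain of 50% or more versus controls, with final raw signal at or below 3038400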;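 further: plate controls were neutral control wells for no effect and wells lacking membranes for full effect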
# ALR H2O2 inh: human ALR oxidase inhibition via reduced H2O2; purified ALR, DTT oxidation, H2O2 HRP-luminol luminescence; inhibition, % (concentration not given with the values); 290,000 tested, 3.8% active;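 active means mean replicate inhibition above about 79%, with every replicate also reaching it, limit read from the data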
# Target sequence (P55789 whole entry, looked up): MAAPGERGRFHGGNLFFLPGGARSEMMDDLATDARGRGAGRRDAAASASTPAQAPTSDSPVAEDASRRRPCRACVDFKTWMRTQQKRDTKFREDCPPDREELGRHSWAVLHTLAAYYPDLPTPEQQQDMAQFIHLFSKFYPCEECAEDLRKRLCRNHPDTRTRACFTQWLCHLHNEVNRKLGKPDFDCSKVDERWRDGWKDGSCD
# Rtt109 HAT inh: C. albicans Rtt109 histone acetyltransferase inhibition | Q5AAJ8 | purified Rtt109/Vps75, ThioGlo CoA-SH fluorescence, 4 h | inhibition, % at 34.9 µM | 330,000 tested, 0.16% active | AID 540336;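 active means inhibition of at least 50% in every replicate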
# Target sequence (Q5AAJ8 whole entry, looked up): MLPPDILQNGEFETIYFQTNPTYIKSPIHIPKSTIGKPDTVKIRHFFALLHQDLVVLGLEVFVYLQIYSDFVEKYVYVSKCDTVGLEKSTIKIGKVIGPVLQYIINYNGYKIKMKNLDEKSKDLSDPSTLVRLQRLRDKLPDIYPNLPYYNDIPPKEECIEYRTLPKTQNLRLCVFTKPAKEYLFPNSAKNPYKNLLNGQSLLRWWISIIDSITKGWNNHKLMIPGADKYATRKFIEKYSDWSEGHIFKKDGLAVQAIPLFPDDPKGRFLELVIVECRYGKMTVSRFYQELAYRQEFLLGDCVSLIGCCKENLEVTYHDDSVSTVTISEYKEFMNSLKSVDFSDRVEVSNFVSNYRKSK
# Efflux pump inh: antifungal efflux pump inhibition, Nile Red retention. S. cerevisiae Candida pump triplex. inhibition, % at 10 µM. 330,000 tested, 0.44% active;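 active means plate passing quality check with inhibition over a set limit, or well fluorescence over plate mean plus 4 SD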;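 further: Nile Red retained in pooled yeast measured as flow cytometry median fluorescence; 0% = buffer negative control and 100% = Enniatin B positive control; higher means more Nile Red kept so more efflux inhibition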
# GRK2 inh: blocks RNA aptamer binding to human GRK2 | P25098 | bead flow cytometry, FAM-aptamer displacement from GRK2 | inhibition of aptamer binding, % at 10 µM | 330,000 tested, 0.59% active | AID 488847;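 active means inhibition of aptamer binding above 40%, roughly 3 SD of noise, on plates passing a quality check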;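 further: median bead fluorescence of bound FAM aptamer so fluorescent compounds give negative values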
# Cmpd fluor yeast: counter-screen for efflux pump inhibitors: compound fluorescence; S. cerevisiae AD/pABC3, flow cytometry; fluorescence ratio to DMSO, % at 10 µM; AID 588517; shares compounds with Efflux pump inh; 1,700 tested, 4% active;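 active means fluorescence ratio to DMSO above its plate's cutoff, the plate mean ratio plus 5 SD, cut at about 210% in these data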;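 further: unstained yeast with no Nile Red so the signal is compound autofluorescence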
# Mdr1 pump inh: Candida Mdr1 efflux pump inhibition; 1,700 tested, 1% active; AID 588518; S. cerevisiae AD/CaMDR1, Nile Red efflux, flow cytometry; inhibition, % at 10 µM; shares compounds with Efflux pump inh; in the data active means inhibition above about 26%;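 further: 0% = DMSO vehicle and 100% = reference inhibitor; higher means more Nile Red retained so more efflux inhibition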
# Cdr2 pump inh: Candida Cdr2 efflux pump inhibition | shares compounds with Efflux pump inh | S. cerevisiae AD/CaCDR2, Nile Red retention, flow cytometry | Nile Red retention ratio vs DMSO, % at 10 µM | 1,700 tested, 4% active; in the data active means Nile Red retention ratio vs DMSO above about 190%;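 further: higher ratio means more blocking of Cdr2 efflux of the dye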
# CaCdr1 efflux inh: Candida Cdr1 efflux pump inhibition; shares compounds with Efflux pump inh; S. cerevisiae AD/CaCDR1, Nile Red efflux, flow cytometry; inhibition, % at 10 µM; 1,700 tested, 1% active;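 active means inhibition above the screen-wide mean plus twice its standard deviation, cut at about 32% in these data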
# An asterisk follows results filed as active; i = inactive; ? = inconclusive; · = no result given; + = active, no number; ! = not active in a repeat.
SMILES,HDAC3 inhib,Rce1 inh,ALR H2O2 inh,Rtt109 HAT inh,Efflux pump inh,GRK2 inh,Cmpd fluor yeast,Mdr1 pump inh,Cdr2 pump inh,CaCdr1 efflux inh
O=C(CCNC(=O)c1ccc([N+](=O)[O-])cc1)Oc1ccc(F)c(F)c1,0.9,·,17.9,-2.8,0.3,0.0,·,·,·,·
COc1ccccc1NS(=O)(=O)c1cc(NC(=O)CCc2nc3ccccc3c(=O)[nH]2)ccc1C,4.6,·,-2.0,-0.7,0.0,1.0,·,·,·,·
COc1ccc(OC)c(-c2nc(C(N)=O)c3[nH]c(=O)n(-c4ccc(F)cc4)c3n2)c1,1.2,i,-18.3,-11.2,0.2,0.0,80.1,0.4,89.0,-0.1
Cc1cc(C)c(N(C(=O)CN2C(=O)c3ccccc3S2(=O)=O)C(C(=O)NCC2CCCO2)c2ccc(F)cc2)c(C)c1 (centres undefined),1.5,i,-2.8,-0.2,22.3*,0.0,112.7,-0.1,112.2,0.0
Cc1oc(-c2cccs2)nc1CS(=O)CC(=O)NCc1ccc2c(c1)OCO2 (centres undefined),-2.1,i,28.2,-19.1,-0.1,0.0,·,·,·,·
Cc1ccc(CC(=O)NCCN2CCOCC2)cc1,6.3,i,0.0,21.6,-0.1,0.0,·,·,·,·
CCCc1nn2c(=O)cc(CSCC(=O)Nc3ccccc3OC)nc2s1,4.9,i,10.0,-0.8,0.0,0.0,·,·,·,·
CCCCCCCCCCCCCCCCn1cc[n+](C)c1,?,i,-11.3,95.0*,2.7*!,0.0,100.4,-0.1,110.2,-0.1
Cc1ccc(Cn2nnc3c(=O)[nH]c(C4CCN(S(=O)(=O)c5ccc(F)cc5)CC4)nc32)cc1,5.9,i,-3.2,-5.4,-0.1,4.0,100.3,-0.2,116.0,0.0
O=C(COc1ccc(Br)cc1)Nc1nnc(C2CC2)s1,2.0,·,18.0,9.2,-0.1,1.0,116.4,-0.1,93.0,0.1
CCc1ccc(C2=CC(c3cc(Br)ccc3F)n3ncnc3N2)cc1 (centres undefined),-1.2,·,3.1,1.1,0.9*,3.0,101.7,-0.1,105.1,0.0
Cc1ccc(S(=O)(=O)N2CCCCC2)cc1NC(=O)c1ccc(Cl)nc1,·,·,·,-4.2,0.5,0.0,·,·,·,·
CCn1ncc(Br)c1C(=O)Nc1sc2c(c1C(N)=O)CCC2,-4.0,i,1.3,·,0.0,0.0,94.4,-0.2,100.1,0.2
COc1ccc(N(C)S(=O)(=O)c2cccc(C(=O)Nc3nnc(C)s3)c2)cc1,2.0,·,-4.3,16.6,-0.2,4.0,·,·,·,·
O=c1[nH]c(C2CCN(S(=O)(=O)c3ccc4c(c3)OCCO4)CC2)nc2c1nnn2Cc1ccccc1F,-1.4,i,3.8,10.7,1.0*,0.0,110.0,0.5,120.8,0.3
COc1ccc2cc(C(=O)N/N=C/c3sc4ccccc4c3O)ccc2c1,4.9,i,6.6,20.5,-0.2,4.0,·,·,·,·
CCn1c(SCC(=O)c2ccc(C)cc2)nnc1-c1ccncc1,-6.1,i,28.1,0.3,8.2*,0.0,114.3,0.1,114.4,0.0
O=C(OCc1c(-c2ccccc2)ncc2ccccc12)c1ccccc1C(F)(F)F,12.9,·,-0.6,-4.1,0.2,6.0,·,·,·,·
Cc1ccccc1NC(=O)CCN1C(=O)c2ccccc2C1=O,-1.3,i,3.3,-13.0,-0.2,0.0,·,·,·,·
N#C/C(=C\c1cccnc1)c1nc2ccccc2[nH]1,3.3,i,3.0,·,0.0,0.0,·,·,·,·
c1ccc(N2CCN(c3c4c(nc5ncnn35)CCC4)CC2)cc1,3.6,i,·,-0.9,0.2,2.0,·,·,·,·
CCCCC1(C(=O)OCC)CC(CSC(=N)N)OC1=O (centres undefined),15.0,i,-0.7,-14.5,0.6*,1.0,92.1,-0.3,104.2,0.0
CCCCSC1=N/C(=C/c2ccsc2)C(=O)N1c1ccccc1,10.2,i,-1.6,-4.4,5.8*,2.0,105.0,-0.1,93.0,0.0
CCOc1ccc(C(=O)NCc2ccco2)cc1,2.6,i,33.0,5.0,1.2*,9.0,104.6,0.0,108.0,-0.1
CCOC(=O)C(=CNc1ccc(N2CCCCC2)c(S(=O)(=O)Nc2ccccc2OC)c1)C(=O)OCC,·,·,·,0.5,·,·,·,·,·,·
SMILES,HDAC3 inhib,Rce1 inh,ALR H2O2 inh,Rtt109 HAT inh,Efflux pump inh,GRK2 inh,Cmpd fluor yeast,Mdr1 pump inh,Cdr2 pump inh,CaCdr1 efflux inh
O=Cc1cn(CC(=O)Nc2ccc3c(c2)OCO3)c2ccccc12,-2.2,i,-14.0,-15.9,1.1*,0.0,104.0,-0.1,109.4,0.1
Cc1nnsc1-c1nnc(SCC(=O)c2ccc(C#N)cc2)n1C1CC1,-7.7,i,29.1,-3.5,0.6*,0.0,106.7,-0.1,107.8,0.0
CC1=C(C(=O)Nc2ccccc2)C(c2cccc([N+](=O)[O-])c2)Nc2nc3ccccc3n21 (centres undefined),3.2,i,3.9,7.0,1.4*,3.0,108.6,-0.2,109.4,-0.1
Cc1ccc(-n2cnc3cc(NCc4cccs4)ccc32)cc1,1.2,i,21.5,1.3,0.2,2.0,·,·,·,·
O=C(Cc1ccsc1)NNC(=O)c1ccc(F)cc1,12.0,i,-8.3,7.4,-0.1,0.0,·,·,·,·
COc1cccc(NC(=S)N2CCN(c3ccccn3)CC2)c1,-0.6,i,-4.7,-9.2,15.7*,2.0,100.3,-0.1,107.2,-0.1
COc1ccccc1NC(=O)C(C)OC(=O)C1CC(=O)N(c2ccc3c(c2)OCCO3)C1 (centres undefined),-3.4,i,-7.7,-2.4,-0.4,0.0,·,·,·,·
COc1cc(/C=N/NC(=O)COc2ccc(C)cc2)ccc1OC(=O)c1cccs1,8.8,i,-4.3,-6.0,2.1*,8.0,86.5,-0.4,98.1,-0.1
COc1ccccc1CN(Cc1cc2cc3c(cc2[nH]c1=O)OCCO3)Cc1nnnn1Cc1ccco1,7.5,i,-22.7,-0.2,1.4*,2.0,100.3,-0.1,107.2,0.0
O=C(NC1CCCc2c1cnn2-c1ccccc1F)c1ccccn1 (centres undefined),0.6,i,-11.5,4.6,-0.1,3.0,105.8,0.1,105.1,0.0
CC1C(=O)N2CCCc3cc(S(=O)(=O)N4CCCCC4)cc1c32 (centres undefined),1.0,i,-1.3,-0.4,0.7*,7.0,105.0,-0.2,99.3,0.2
CN1CCN(c2ccc(C(=O)c3ccc(Br)cc3)cc2[N+](=O)[O-])CC1,-3.3,i,·,4.2,33.2*,1.0,104.5,-0.4,91.9,0.0
O=C(c1cc(C2CC2)nn1-c1ccccc1)N1CCN(c2ccc(O)cc2)CC1,·,·,·,25.4,·,·,·,·,·,·
